Source: PubChem (National Center for Advancing Translational Sciences (NCATS))
Sampled rows, rich in hits. Any-hit rate of the full collection: about 11%.
JMJD2A Tudor inh: inhibitors of human JMJD2A Tudor domain; Potency, µM (highest dose often 114 µM), inactives show at the top dose activity change, negative = inhibition, hits mostly inhibitors; AID 504339; actives 4.4% (n = 390,000); O75164; AlphaScreen JMJD2A-Tudor / H3K4me3 peptide binding; further: on the % scale 0 is the no-effect control and ±100 the full control effect; nearly all actives have a fitted effect of over 50% in size
L3MBTL1 inh: blocks human L3MBTL1; Potency, µM (highest dose often 57.1 µM), for inactives: at the top dose activity, negative = inhibition, most hits filed as inhibitors; AlphaScreen L3MBTL1–H3K9me1 peptide binding; actives 0.66% (n = 230,000); further: on the % scale 0 is the no-effect control and ±100 the full control effect; nearly all actives have a fitted effect of over 60% in size
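L3MBTL1 50 nM + b-AHA-H3(1-15)K9me1 75 nM, 30 min RT; compound added, 30 min RT; streptavidin donor/Ni-chelate acceptor beads 10 ug/mL each final, 30 min RT dark; AlphaScreen read.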
HP1b chromo inh: HP1-beta chromodomain-methylated histone interaction inhibition; P83916; AlphaScreen HP1-beta / biotin-H3K9me3 peptide binding; Potency, µM (highest dose often 114 µM), for the others: at the top dose activity change, negative = inhibition, hits mostly inhibitors; actives 0.56% (n = 390,000); further: nearly all actives have a fitted effect of over 70% in size
Target sequence (P83916 whole entry, looked up): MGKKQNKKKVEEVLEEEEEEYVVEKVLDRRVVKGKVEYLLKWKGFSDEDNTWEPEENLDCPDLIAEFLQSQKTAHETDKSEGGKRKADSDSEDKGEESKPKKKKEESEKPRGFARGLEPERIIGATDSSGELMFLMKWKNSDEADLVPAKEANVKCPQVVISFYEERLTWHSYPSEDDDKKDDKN
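Compound inhibition of the preformed complex between 50 nM HP1-beta and 50 nM biotinylated H3K9me3 peptide was read by AlphaScreen. Buffer was PBS pH 7.4 with 0.01% Tween-20. Incubations ran 30 min at room temperature, with 10 ug/mL donor/acceptor beads.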
BAZ2B inh: inhibitors of human BAZ2B bromodomain; Q9UIF8; AlphaScreen BAZ2B-H3K14Ac peptide displacement; Potency, µM (series often up to 114 µM), without a hit: top-dose activity change, negative = inhibition, usual class: inhibitors; actives 4.4% (n = 360,000); further: on the % scale 0 is the no-effect control and ±100 the full control effect; nearly all actives have a fitted effect of over 60% in size
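Complex of BAZ2B and biotin-H3K14Ac (50 nM apiece) forms over 30 min at RT, then faces library compounds up to 110 uM for another 30 min; AlphaScreen beads added, 20 min dark incubation, luminescence read.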
G9a inh: blocks human histone lysine methyltransferase G9a. Q96KQ7. G9a H3K9 monomethylation, AlphaScreen, 2 h. Potency, µM (doses to about 102 µM), for the others: top-dose activity, negative = inhibition, hits mostly inhibitors. actives 8.8% (n = 350,000). AID 504332; further: on the % scale 0 is the no-effect control and ±100 the full control effect; nearly all actives have a fitted effect of over 75% in size
Target sequence (Q96KQ7 913-1193 limits assumed): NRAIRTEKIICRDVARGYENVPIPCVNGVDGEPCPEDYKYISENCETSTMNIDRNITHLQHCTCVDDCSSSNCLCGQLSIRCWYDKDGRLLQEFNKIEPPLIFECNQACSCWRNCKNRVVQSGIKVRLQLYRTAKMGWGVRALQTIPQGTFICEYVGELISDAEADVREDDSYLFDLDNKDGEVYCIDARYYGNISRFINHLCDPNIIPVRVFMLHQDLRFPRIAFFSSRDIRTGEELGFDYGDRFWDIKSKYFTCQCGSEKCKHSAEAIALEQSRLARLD
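Signal arises when biotinylated H3K9 peptide, once monomethylated, bridges streptavidin donor and antibody-captured acceptor beads. Enzyme at 20 nM was preincubated 15 min with test compounds; peptide 500 nM and SAM 20 uM then reacted for 2 h.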
* marks the source's active call; other numbers are inactive results; [ ] = dose if it differs, or a comment. The call rests on the fitted dose curve; in most records, active means well fitted inhibition curve with a large enough effect; inconclusive means small, poorly fitted or top-dose-only effect; inactive means no such curve, though single readings can be large or run the other way. Potency means the concentration at half of the fitted maximal effect.

Results for Cc1ccc(CNc2cccnc2)cc1 ?
JMJD2A Tudor inh: -20%; HP1b chromo inh: 31%; BAZ2B inh: -13%; G9a inh: 6%

What do the screens show for `CCN1CCN(C(=S)c2ccc([N+](=O)[O-])cc2)CC1`?
JMJD2A Tudor inh: inconclusive; L3MBTL1 inh: 2%; HP1b chromo inh: -34%; BAZ2B inh: 4%; G9a inh: 10µM*

What do the screens show for `COCCNC(=S)N/N=C(\C)c1ccccc1O`?
JMJD2A Tudor inh: -10%; L3MBTL1 inh: 18%; HP1b chromo inh: 27%; BAZ2B inh: 10µM*; G9a inh: 22%[59 µM]

How did CCCCc1c(O)nc(N2CCN(Cc3ccccc3)CC2)[nH]c1=O do in these assays?
JMJD2A Tudor inh: -24%; L3MBTL1 inh: 3%; HP1b chromo inh: 10%; BAZ2B inh: 7%; G9a inh: 40µM*

How did O=C(CSc1ccc2nnc(-c3ccc(Cl)cc3)n2n1)N1CCc2ccccc21 do in these assays?
JMJD2A Tudor inh: -5%; L3MBTL1 inh: 0%; HP1b chromo inh: 47%; BAZ2B inh: -4%; G9a inh: 7.9µM*

What do the screens show for `COc1ccc(-c2cc(C(=O)NNC(=S)NC(=O)c3c(-c4ccccc4)noc3C)[nH]n2)cc1`?
JMJD2A Tudor inh: -16%; L3MBTL1 inh: -3%[11.4 µM]; HP1b chromo inh: 22%; BAZ2B inh: -20%; G9a inh: 45µM*

What do the screens show for `COc1cccc(-c2nnc(SCC(=O)NCc3ccc4c(c3)OCO4)n2Cc2ccco2)c1`?
JMJD2A Tudor inh: -11%; HP1b chromo inh: 25%; BAZ2B inh: inconclusive; G9a inh: 45µM*

Results for COc1ccccc1/C=C/c1nc2ccccc2n1C(C)C ?
JMJD2A Tudor inh: 120%; HP1b chromo inh: 205%; BAZ2B inh: 150%; G9a inh: 102%[59 µM]

What do the screens show for `Cc1cc(NC(=O)NCc2ccc3c(c2)CCN3C(=O)c2ccccc2)ccc1Br`?
JMJD2A Tudor inh: -14%; HP1b chromo inh: 8%[57 µM]; BAZ2B inh: 6%; G9a inh: 19%[59 µM]

What do the screens show for `CCN1CCN(Cc2ccc(NC(=O)c3ccc(C)c(NC(=O)C(=O)c4c[nH]c5ccccc45)c3)cc2C(F)(F)F)CC1`?
JMJD2A Tudor inh: 40µM*; L3MBTL1 inh: -16%; HP1b chromo inh: inconclusive; BAZ2B inh: 13µM*; G9a inh: 50µM*

How did COc1cc(NS(=O)(=O)c2ccc(NC(=S)NC(=O)c3ccco3)cc2)ncn1 do in these assays?
JMJD2A Tudor inh: -3%; L3MBTL1 inh: 3%; HP1b chromo inh: 16%; BAZ2B inh: -20%; G9a inh: 50µM*

Results for C[C@H](CO)N1C[C@H](C)[C@@H](CN(C)C(=O)Nc2ccccc2)Oc2ccc(NC(=O)CCC(F)(F)F)cc2C1=O ?
JMJD2A Tudor inh: -9%; L3MBTL1 inh: 3%; HP1b chromo inh: 56%

Results for CCOc1ccc2nc3c(cc2c1)CN(CCCO)C(=NCCOC)S3 ?
JMJD2A Tudor inh: -11%[11.4 µM]; L3MBTL1 inh: 7%; HP1b chromo inh: -17%; BAZ2B inh: -5%; G9a inh: 32µM*

How did CCOC(=O)Cc1nnc(NC(=O)c2ccccc2OCC)s1 do in these assays?
JMJD2A Tudor inh: -1%; L3MBTL1 inh: -6%; HP1b chromo inh: 43%; BAZ2B inh: 5%; G9a inh: -43%[59 µM]

How did Cc1cc(C(=O)N/N=C/c2ccco2)n[nH]1 do in these assays?
JMJD2A Tudor inh: -5%; L3MBTL1 inh: 31%; HP1b chromo inh: 24%; BAZ2B inh: 11%; G9a inh: 5%

What do the screens show for `CCn1c2ccccc2c2n[nH]c(=S)nc21`?
JMJD2A Tudor inh: -19%; HP1b chromo inh: 8%; BAZ2B inh: -24%; G9a inh: 7.9µM*

How did Cc1ccc(OCCC(=O)Nc2ccc(S(=O)(=O)Nc3cc(C)nc(C)n3)cc2)cc1 do in these assays?
JMJD2A Tudor inh: -10%; L3MBTL1 inh: 0%; HP1b chromo inh: 28%; BAZ2B inh: -7%; G9a inh: -45%

What do the screens show for `Cc1ccn(-c2ccc(NC(=O)c3cccs3)cc2)n1`?
JMJD2A Tudor inh: -10%; HP1b chromo inh: 7%; BAZ2B inh: 3%; G9a inh: 71µM*

How did O=C(Cn1c2ncccc2c(=O)n1-c1ccccc1)Nc1cccc(C(F)(F)F)c1 do in these assays?
JMJD2A Tudor inh: 0%; HP1b chromo inh: 34%; BAZ2B inh: 6%; G9a inh: 34%[59 µM]

How did CCOC(=O)CSC1=NC(=O)/C(=C/c2ccc(Br)cc2)S1 do in these assays?
JMJD2A Tudor inh: inconclusive; HP1b chromo inh: 5%; BAZ2B inh: -9%; G9a inh: 40µM*

Results for O=[N+]([O-])c1ccc(CC(Cl)c2ccccn2)cc1 (stereo not given) ?
JMJD2A Tudor inh: -17%; HP1b chromo inh: 29%

What do the screens show for `CCOC(=O)c1cc(S(=O)(=O)Nc2ccc(OC(F)(F)F)cc2)[nH]n1`?
JMJD2A Tudor inh: inconclusive; HP1b chromo inh: 2%[57 µM]; BAZ2B inh: 50µM*; G9a inh: 3.2µM*

How did Cc1ccc(NC(=S)c2nc3ccccc3s2)cc1 do in these assays?
JMJD2A Tudor inh: inconclusive; L3MBTL1 inh: inconclusive; HP1b chromo inh: inconclusive; BAZ2B inh: 8.9µM*; G9a inh: 22µM*

What do the screens show for `COc1cccc(CSc2nc3n(n2)C(CC(C)C)C(C(=O)Nc2ccccc2C)=C(C)N3)c1` (stereo not given)?
JMJD2A Tudor inh: -20%; HP1b chromo inh: -12%; BAZ2B inh: -5%; G9a inh: 3%[59 µM]

How did O=C(CSc1nnc(-c2ccccc2)c(-c2ccccc2)n1)NCCc1ccccc1 do in these assays?
JMJD2A Tudor inh: inconclusive; HP1b chromo inh: -8%; BAZ2B inh: inconclusive; G9a inh: inconclusive

How did Cc1ccc(C(=O)/C=C/c2ccc(-c3ccccc3[N+](=O)[O-])o2)cc1 do in these assays?
JMJD2A Tudor inh: inconclusive; L3MBTL1 inh: -19%; HP1b chromo inh: inconclusive; BAZ2B inh: 25µM*; G9a inh: 25µM*

How did O=C(Nc1ccc(Cl)c(C(F)(F)F)c1)C1CCCN(S(=O)(=O)c2cccc3cccnc23)C1 (stereo not given) do in these assays?
JMJD2A Tudor inh: -15%; HP1b chromo inh: 31%; BAZ2B inh: 7%; G9a inh: -3%[59 µM]

How did O=C1CC(N2CCCCCC2)C(=O)N1c1ccc(F)cc1 (stereo not given) do in these assays?
JMJD2A Tudor inh: -5%; L3MBTL1 inh: -4%; HP1b chromo inh: 35%; BAZ2B inh: -18%; G9a inh: 11µM*

What do the screens show for `Cc1ccc(NC(=S)NCc2ccc(F)cc2)c(C)c1`?
JMJD2A Tudor inh: -26%; L3MBTL1 inh: -5%; HP1b chromo inh: 26%; BAZ2B inh: -5%; G9a inh: 20%

What do the screens show for `COc1ccc(C2=Nn3c(C)nnc3SC2)cc1`?
JMJD2A Tudor inh: 65%; HP1b chromo inh: 99%; BAZ2B inh: inconclusive; G9a inh: 45µM*
